INS-1E GSIS act: primary screen for activators of insulin secretion dependent on glucose, INS-1E cells, GLuc reporter luminescence. INS-1E GLuc reporter insulin secretion, 2-3 h. activation, % at 16.6 µM. 370,000 compounds, 0.61% hits. AID 743287;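 active means lowest replicate activation of at least 40%, so every replicate reaches that level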
C2C12 statin: suppressors of simvastatin-induced myotoxicity in C2C12 myotubes. rescue of ATP level, % at 7.49 µM. 330,000 compounds, 0.78% hits. ATP luminescence, 48 h; scaled: DMSO 0, geranylgeraniol control 100;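 active means mean ATP rescue above about 67%, or every replicate alone reaching that limit, limit read from the data, passing the limit was not always enough; inconclusive means no clear call, values can overlap the other calls; inactive means mean under the limit and some replicate under it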;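 further: myotubes were challenged with 10 µM simvastatin during compound exposure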
PAX8 reporter: inhibitors of PAX8 transcriptional activity in RMG-I cells; AID 652154; 360,000 compounds, 1.2% hits; RMG-I TPO-luciferase reporter, SteadyGlo, 24 h; inhibition, % at 12.6 µM;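 active means mean replicate inhibition at least 60% with every replicate also reaching 60%; inconclusive means only one of the two criteria is met; inactive means mean below 60% and not all replicates reaching 60%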;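 further: luciferase light reporting Pax8 driven TPO promoter activity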
Env fusion inh: blocks HIV Env-driven cell-cell fusion. inhibition, % at 12.3 µM. HeLa-JRFL Env/CEM21 cell fusion, luciferase. AID 651610. 360,000 compounds, 1.1% hits;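 active means mean replicate inhibition score of at least 50 and every replicate individually at or above 50; inconclusive means only one of the two criteria met; inactive means mean below 50 and not all replicates reaching 50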
miR-122 sensor: blocks miR-122 activity in Huh7 sensor cells; 340,000 compounds, 0.3% hits; activation (reporter increase), % at 12.5 µM; Huh7 miR-122 Renilla luciferase sensor, 48 h; neutral wells = 0, positive control = 100;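 active means mean replicate activation score at least 90 and every replicate individually at or above 90; inconclusive means only one of the two criteria met; inactive means neither criterion met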;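 further: higher luciferase means less miR-122 activity so hits act as miR-122 inhibitors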
EWS-Fli inh: inhibitors of EWS/Fli oncoprotein transcriptional activity; inhibition, % at 12.6 µM; A673 NR0B1-luciferase reporter, viability-normalised; 350,000 compounds, 0.67% hits;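 active means mean inhibition of at least 50% after viability correction, with every replicate also passing that limit; inconclusive means mean reaches 50% but only one of two replicates passes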;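 further: firefly luciferase signal divided by Alamar Blue viability fluorescence both relative to DMSO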
Of the large screens only hits and unclear results are named; the others gave an inactive call; [ ] = remark or other dose. Rows were chosen to be rich in hits. Some 3.1% of all compounds tested hit in one or more screens of this group.

COc1ccccc1NC1=NCC(=O)N1Cc1ccccc1	C2C12 statin 88.1 (no result: INS-1E GSIS act, EWS-Fli inh)
Clc1nnc(N/N=C/c2ccccc2)c2ccccc12	none (no result: PAX8 reporter, EWS-Fli inh)
CCCCn1cnc2c(c(-c3ccccc3)c(-c3ccccc3)n2Cc2ccco2)c1=N	PAX8 reporter 99.9 (no result: INS-1E GSIS act, C2C12 statin)
C[C@@H]1CN([C@H](C)CO)C(=O)Cc2cc(NS(C)(=O)=O)ccc2O[C@@H]1CN(C)Cc1ccc(Cl)c(Cl)c1	C2C12 statin 108 (no result: EWS-Fli inh)
Cc1ccc(S(=O)(=O)N2c3cc(C)ccc3OCC2C(C)(C)C)cc1 (configuration not stated)	none (no result: EWS-Fli inh)
CC(=O)NC(c1cccc([N+](=O)[O-])c1)c1ccc2cccnc2c1O (configuration not stated)	none (no result: miR-122 sensor)
C[C@@H]1CN([C@H](C)CO)C(=O)c2cc(C#CC(C)(C)O)cnc2O[C@H]1CN(C)C(=O)CC1CC1	none (no result: PAX8 reporter)
Cc1ccccc1CNC(=O)C1CCCN(c2nnc(C)c3c(C)n(-c4ccccc4)nc23)C1 (configuration not stated)	PAX8 reporter 95
C[C@@H](NC(=O)C[C@@H]1CC[C@@H]2[C@H](COC[C@H](O)CN2Cc2cc(F)ccc2F)O1)c1ccccc1	PAX8 reporter 68
CC(=O)NC(c1ccc(C(C)C)cc1)c1ccc2cccnc2c1O (configuration not stated)	PAX8 reporter 95 (no result: miR-122 sensor)
O=C(N/N=C/c1ccc2c(c1)OCO2)c1ccc(Cl)cc1Cl	INS-1E GSIS act 58
CCOC(=O)Cn1c(-c2ccccc2)nc2ccccc2c1=O	none (no result: C2C12 statin, PAX8 reporter, EWS-Fli inh)
COCC(=O)Nc1ccc2c(c1)OC[C@H](C)N(C(=O)c1ccccc1F)C[C@@H](C)[C@H](OC)CN(C)C2=O	none (no result: PAX8 reporter, Env fusion inh)
CCNc1ccc(Br)cc(C(=O)/C=C/c2ccc(Cl)cc2Cl)c1=O	C2C12 statin 82 (no result: INS-1E GSIS act, PAX8 reporter, EWS-Fli inh)
COCc1ccc(C(=O)NC2CCSc3ccccc32)cc1 (configuration not stated)	INS-1E GSIS act 75.8
COc1ccccc1NS(=O)(=O)c1cc(NC(=O)c2sccc2C)ccc1N1CCOCC1	none (no result: INS-1E GSIS act)
Cc1ccc(C)c(-c2cc(C(=O)Nc3cccc(C(=O)O)c3)c3ccccc3n2)c1	PAX8 reporter 83 (no result: C2C12 statin, miR-122 sensor)
N#C[C@H]1[C@H](c2ccc(C3=CCCC3)cc2)[C@H](CO)N1C(=O)NC1CCCC1	Env fusion inh inconclusive (no result: miR-122 sensor)
CCOC(=O)N1CCN(C(=O)COc2cccc3c2CCN(Cc2ccc(F)cc2)C3=O)CC1	Env fusion inh 57 (no result: C2C12 statin, EWS-Fli inh)
O=C(COC(=O)/C(=C/c1cccs1)c1cccs1)NC(c1ccccc1)c1ccccc1	PAX8 reporter 93 (no result: C2C12 statin, EWS-Fli inh)
O=C(C[C@H]1CC[C@@H]2[C@H](COC[C@@H](O)CN2Cc2ccc(F)cc2)O1)NCc1ccccc1Cl	PAX8 reporter 92 (no result: Env fusion inh)
COc1cc(-c2noc(C)c2-c2ccc(N(C)C)nc2)cc(OC)c1OC	PAX8 reporter 74, EWS-Fli inh 61 (no result: miR-122 sensor)
O=C1c2cccc(OCc3ccc(F)cc3)c2CCN1Cc1ccccc1	Env fusion inh 77 (no result: C2C12 statin, EWS-Fli inh)
CCCc1nnc(NC(=O)Cn2c(=O)oc3ccccc32)s1	none (no result: C2C12 statin, PAX8 reporter, Env fusion inh, EWS-Fli inh)
CC(C)C#Cc1ccc2c(c1)O[C@H](CN(C)Cc1ccncc1)[C@@H](C)CN([C@@H](C)CO)S2(=O)=O	none
CCC(=O)Nc1ccc2c(c1)C(=O)N(C)[C@H]1CC[C@@H](CC(=O)NCCN3CCCCC3)O[C@@H]1CO2	none
COC(=O)C(C)Sc1nc2c(cnn2-c2ccc(F)cc2)c(=O)[nH]1 (configuration not stated)	none
COc1ccc(-c2cn(CC[C@@H]3CC[C@@H](NS(=O)(=O)c4ccccc4C)[C@@H](CO)O3)nn2)cc1	none (no result: miR-122 sensor)
O=C(/C=C/c1ccc(Cl)cc1Cl)N(Cc1ccccc1)C1CCS(=O)(=O)C1 (configuration not stated)	none (no result: C2C12 statin, EWS-Fli inh)
COc1ccc(CN(C)C[C@H]2Oc3ccc(NS(=O)(=O)c4ccc(F)cc4)cc3CC(=O)N([C@H](C)CO)C[C@H]2C)cc1	C2C12 statin 69 (no result: Env fusion inh)
CCOC(=O)N1CCN(c2ccccc2OC)CC1	none (no result: C2C12 statin, miR-122 sensor)
Cc1csc(SCC(=O)Nc2cccc(S(=O)(=O)N3CCCC3)c2)n1	C2C12 statin 135.8 (no result: INS-1E GSIS act, PAX8 reporter, Env fusion inh, EWS-Fli inh)
Cc1cccc(C)c1NC(=O)CCCSc1nnc(-c2ccc(F)cc2)n1-c1ccccc1	none (no result: INS-1E GSIS act, C2C12 statin)
CCCS(=O)(=O)c1nc(S(=O)(=O)c2ccc(C)cc2)c(N2CCN(C)CC2)s1	none
O=C(C[C@@H]1C=C[C@H](NC(=O)Nc2ccccc2F)[C@@H](CO)O1)NCc1ccc(-c2ccccc2)cc1	none
Cc1ccc(S(=O)(=O)c2nc(S(=O)(=O)c3ccccc3)sc2N2CCN(CCO)CC2)cc1	PAX8 reporter 71 (no result: miR-122 sensor)
CCC(=O)Nc1ccc2c(c1)Cc1cc([N+](=O)[O-])ccc1-2	none (no result: INS-1E GSIS act, miR-122 sensor)
Cc1cc(C)nc(/N=C(\N)Nc2ccc(CC(=O)OC(C)C)cc2)n1	Env fusion inh 68 (no result: INS-1E GSIS act)
CN(C(=O)c1ccc(N2CCCCC2)c([N+](=O)[O-])c1)C1CCS(=O)(=O)C1 (configuration not stated)	C2C12 statin 108.2
Cc1nnc2n1N=CC=C(C(C)(C)C)S2	none (no result: INS-1E GSIS act, EWS-Fli inh)
CC/C(O)=C(/C#N)c1nnc2n1CCCCC2	none (no result: INS-1E GSIS act, PAX8 reporter, Env fusion inh, EWS-Fli inh)
C=C(C)c1cccc(C(C)(C)NC(=O)N2CCN(c3ccccc3OC)CC2)c1	PAX8 reporter 106 (no result: Env fusion inh)
CCOC(=O)N1CCN(c2cccc(C)c2C)CC1	PAX8 reporter 70 (no result: C2C12 statin, Env fusion inh)
COCC#Cc1cnc2c(c1)C(=O)N([C@H](C)CO)C[C@H](C)[C@@H](CN(C)C)O2	none (no result: PAX8 reporter)
NC(=S)N/N=C\c1c2ccccc2cc2ccccc12	none (no result: C2C12 statin)
O=C(O)c1ccc(N/N=C/c2ccc(C(F)(F)F)cc2)cc1	EWS-Fli inh inconclusive
CNc1ccc(Br)cc(C(=O)/C=C/c2ccc(OC)cc2)c1=O	none (no result: C2C12 statin, miR-122 sensor, EWS-Fli inh)
O=C(Nc1ccc2c(c1)OCO2)N[C@@H]1C=C[C@@H](CC(=O)N2CCN(c3ccccc3)CC2)O[C@H]1CO	none
COc1ccccc1CC(=O)Nc1cc(C)on1	none

Screening results as filed in PubChem BioAssay.
